# Laboratory results taken from PubChem BioAssay (NCI).
# The panel holds about 83,000 compounds, 20% with a hit somewhere; the sample as a whole holds those more often.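 Each cell line was grown in a 96-well plate and treated with one concentration of compound for 48 hours. Values below 10 were considered active.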 Unmarked numbers belong to inactive results. Activity calls are given as the source filed them.
# Legend:
# Assay in all cases: NCI-60 one-dose screen, 48 h (100 = growth as untreated, 0 = no growth, -100 = all killed)
# SR leukemia = settings: 10 µM unless noted
# RPMI-8226 leukemia = settings: 10 µM
# OVCAR-8 ovarian = settings: 10 µM unless noted
# OVCAR-4 ovarian = settings: 10 µM unless noted
# SK-OV-3 ovarian = settings: 10 µM
# IGROV1 ovarian = settings: 10 µM unless noted
# OVCAR-3 ovarian = settings: 10 µM unless noted
# HS 578T breast = settings: 10 µM unless noted
# NCI/ADR-RES ovarian = settings: 10 µM unless noted
# T-47D breast = settings: 10 µM
# BT-549 breast = settings: 10 µM unless noted
# MDA-MB-435 melanoma = settings: 10 µM unless noted
# SW-620 colon = settings: 10 µM unless noted
# MCF7 breast = settings: 10 µM unless noted
# HCT-116 colon = settings: 10 µM unless noted
# HCC-2998 colon = settings: 10 µM unless noted
# KM12 colon = settings: 10 µM unless noted
# OVCAR-5 ovarian = settings: 10 µM unless noted
Compound,growth (SR leukemia),growth (RPMI-8226 leukemia) [%],growth (OVCAR-8 ovarian),growth (OVCAR-4 ovarian),growth (SK-OV-3 ovarian) [%],growth (IGROV1 ovarian),growth (OVCAR-3 ovarian),growth (HS 578T breast),growth (NCI/ADR-RES ovarian),growth (T-47D breast),growth (BT-549 breast),growth (MDA-MB-435 melanoma),growth (SW-620 colon),growth (MCF7 breast),growth (HCT-116 colon),growth (HCC-2998 colon),growth (KM12 colon),growth (OVCAR-5 ovarian)
COc1ccc(-c2c(-c3cc4c(c(OC)c3OC)OCO4)noc2N)cc1,10.9%,17.3,32.1%,55%,16.2,46.3%,-38.1% (active),16%,2.53% (active),47.5%,60.1%,-32.1% (active),17.9%,19.7%,22.2%,20.6%,18.9%,
O=c1[nH]c(=O)n(Cc2ccc(F)cc2)cc1F,93.5% [50 µM],,94.2% [50 µM],108% [50 µM],,108% [50 µM],116% [50 µM],104% [50 µM],113% [50 µM],,102% [50 µM],104% [50 µM],105% [50 µM],96.3% [50 µM],112% [50 µM],112% [50 µM],106% [50 µM],104% [50 µM]
Cc1ccc(-c2nnc(COc3ccc(-c4nnc(N)s4)cc3)o2)cc1,5.12% (active),,100%,58%,80.7,108%,98.1%,85%,,101%,92.9%,,94.8%,68.3%,63.4%,107%,92.6%,113%
Cc1ccc(C(=O)O[C@H](C(=O)O)[C@H](OC(=O)c2ccc(C)cc2)C(=O)O)cc1,87.5%,,,,,,,,,93.6%,,,,,,,,
COC(=O)[C@@H]1CCCN1C(=O)[C@@H]1CCCN1C(=O)[C@@H](Cc1c[nH]c2ccccc12)NC(=S)Nc1cc(C(F)(F)F)cc(C(F)(F)F)c1,-17.5% (active),,67.6%,42%,90.9,36%,44.1%,59.2%,,32.8%,82.4%,5.44% (active),50.3%,25.9%,34%,35.4%,66.2%,91%
COc1ccc(/C=C(\C#N)c2cc3ccccc3n2C)cc1,18.7%,,34.2%,37.1%,,34.7%,-34.3% (active),2.89% (active),8.82% (active),,51.2%,-49.1% (active),20%,15.4%,18.2%,24.8%,16.8%,39.7%
Cc1ccccc1-n1nnc(C(=O)Nc2ccc(-c3ccccc3)cn2)c1C,16% [50 µM],,41.2% [50 µM],11.5% [50 µM],,71% [50 µM],68.8% [50 µM],,33.3% [50 µM],,50.7% [50 µM],23.8% [50 µM],69.3% [50 µM],24.3% [50 µM],31.3% [50 µM],73.9% [50 µM],53% [50 µM],87.1% [50 µM]
CCOC(=O)n1cc(C2=C(c3cn(C)c4ccccc34)COC2=O)c2ccccc21,14%,,16.5%,28.8%,,14.7%,-29.8% (active),9.62% (active),2.15% (active),,26.8%,-22.2% (active),20.9%,10.2%,10.6%,16.5%,2.55% (active),29.9%
CCN(CC)c1ccc(/C=C(\C#N)c2cc3ccccc3[nH]2)cc1,24.6%,,63.4%,68.2%,,65.1%,20.9%,58.3%,35.4%,,69.5%,1.8% (active),23.3%,23.7%,31.5%,77.8%,21.7%,72.4%
CN(C)c1ccc(/C=C(\C#N)c2cc3ccccc3n2C)cc1,22%,,34.8%,40.3%,,26.7%,-4.72% (active),20.9%,7.61% (active),,37.6%,-26.9% (active),21%,15.1%,10.6%,20.1%,18.5%,38.5%
Cc1c(C(=O)Nc2nc(-c3ccccc3)cs2)nnn1-c1ccccc1Br,17% [50 µM],,40.1% [50 µM],19.6% [50 µM],,68.3% [50 µM],57.3% [50 µM],65.3% [50 µM],38.1% [50 µM],,35.5% [50 µM],20.1% [50 µM],61% [50 µM],19% [50 µM],32.6% [50 µM],72.7% [50 µM],36.3% [50 µM],77.4% [50 µM]
COc1cc(-c2nc(SC(C)C)nc(Nc3cccc(C)c3)c2C#N)cc(OC)c1OC,95%,,93.5%,107%,,103%,115%,104%,105%,,107%,107%,109%,98.1%,115%,116%,110%,107%
Cl.Fc1c[c-]c(-c2ccccn2)c(F)c1.[Pt].c1ccc([PH+](CC[PH+](c2ccccc2)c2ccccc2)c2ccccc2)cc1,-6.03% (active),,-29.1% (active),-87.8% (active),,-75.5% (active),-97.2% (active),-44.6% (active),-35.4% (active),-65.2% (active),-69.2% (active),-91.9% (active),-88.8% (active),-74.7% (active),-90.4% (active),-82.9% (active),-89.1% (active),-93.4% (active)
O=c1c2c(=NCCN3CCCC3)cc3c(=O)n(CCCN4CCOCC4)c(=O)c4ccc(c(O)n1CCCN1CCOCC1)c2c4-3,13.5%,,11.9%,-49.1% (active),,2.41% (active),-8.68% (active),-13.9% (active),-2.98% (active),,-34.9% (active),-87.9% (active),-15.5% (active),-17.7% (active),0.411% (active),-45.8% (active),-20.9% (active),-10.9% (active)
Cc1nc2cc(Nc3nc(N4CCCCC4)nc(N4CCOCC4)n3)ccc2n1Cc1ccccc1,,17.7,27.6%,-63.9% (active),39.8,47%,-3.53% (active),34.6%,27%,-8% (active),63.2%,52.8%,44.1%,65.5%,-49.9% (active),94.3%,18.3%,55.8%
O=c1[nH]c(=S)[nH]c(=O)n1Cc1cccc2ccccc12,,106,99.7%,93.4%,102,115%,113%,102%,108%,99.5%,107%,99.7%,103%,80.9%,102%,86.5%,105%,107%
c1ccc2cc(Cn3c(-c4ccc5ccccc5c4)[n+](Cc4ccc5ccccc5c4)c4ccccc43)ccc2c1,-27.8% (active),,-62.9% (active),-17.2% (active),,-74% (active),-96% (active),-58.9% (active),31.2%,,-46.5% (active),-80.4% (active),-85% (active),-70.1% (active),-61% (active),-88.7% (active),-90.6% (active),-12.2% (active)
O=C1CCC(N2C(=O)c3cccc(NCCOCCOCCNC(=O)c4cc5c(o4)C(=O)c4ccccc4C5=O)c3C2=O)C(=O)N1 (stereo not given),9.2% (active),,3.28% (active),-93.5% (active),,-16.1% (active),-40.6% (active),-29.7% (active),93.7%,4.87% (active),-89.3% (active),-92.1% (active),-19.3% (active),-61.3% (active),-16.1% (active),-61.7% (active),-8.32% (active),-90.8% (active)
COc1cc(-c2nc(SC(C)C)nc(Nc3ccccc3C)c2C#N)cc(OC)c1OC,110%,,103%,110%,,104%,121%,104%,109%,,109%,106%,104%,101%,114%,106%,104%,99.1%
